# PubChem BioAssay (NCI)
# About 79,000 compounds went through this panel and 15% of them were active in at least one assay; those are over-represented in the sample as a whole. A number with no mark means an inactive call. Active and inactive are the calls of the source. Rule as the data show it: active = growth inhibition above about 70%; inactive = the rest.
# Assay: NCI Yeast Anticancer Drug Screen. Data for the bub3 strain (AID 167)
# Settings: S. cerevisiae bub3 mutant strain, at 11.0 µM, stronger effect = higher value
# Method in brief: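 Part of a panel of yeast mutants defective in DNA damage repair or cell cycle regulation. Each strain is grown with compound, and inhibition is calculated relative to solvent-treated cultures.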
row,SMILES,growth inhibition
1,O=C1/C(=C/c2ccccc2)CCCC1CN1CCCCC1 (configuration not stated),79% (active)
2,C#CCN(Cc1ccc2nc(N)[nH]c(=O)c2c1)c1ccc(C(=O)NC(CCC(=O)O)C(=O)O)cc1 (configuration not stated),-18%
3,CCOC1(c2cccc([N+](=O)[O-])c2)c2ccccc2Oc2ccccc21,3%
4,O=C(O)CNC(=S)Nc1ccccc1,-15%
5,N/C(=N/N=C/c1cc(Br)cc(Br)c1O)NO,44%
6,C[Si](C)(C)/C=C/CCNC(C#N)c1ccccc1 (configuration not stated),38%
7,CCCCCCCCCCCCCCCCOP(=O)(O)OCC(N)C(=O)O (configuration not stated),34%
8,CC1=C(C(=O)NCc2ccccc2)C(c2ccccc2)C(C(=O)NCc2ccccc2)=C(C)N1,0%
9,O=[N+]([O-])c1cc(S(=O)(=O)Nc2ccccc2)ccc1Nc1ccccc1,94% (active)
10,CCOC(=O)C(Br)C(Br)c1ccccc1Cl (configuration not stated),47%
11,CCOC(=O)C1=C(C)NC(C)=C(C(=O)OCCNC(=O)c2ccc(N=[N+]=[N-])cc2)C1c1ccccc1C(F)(F)F (configuration not stated),-5%
12,Cc1cc(C)c(NC(=S)NC(=O)c2ccccc2)cc1C,38%
13,CNCCCNc1c2ccccc2nc2cccc([N+](=O)[O-])c12,92% (active)
14,COc1c(O)c(C=O)c(Br)c(C=O)c1O,3%
15,Cc1c(C)c(C)c(CSC(=N)N)c(C)c1C,-10%
16,O=C(CSC(=S)N1CCCCC1)Nc1nc2c(s1)CCCC2,-4%
17,CNC(=O)OCc1c(COC(=O)NC)c(-c2ccc(Cl)cc2)n2c1CCC2,-55%
18,CC(=O)OC1CC2C(C)(C)C(=O)C=C[C@]2(C)C2CCC3(C)C(=CCC3[C@H](CO)C[C@H](O)C(=O)C(C)(C)O)[C@]12C (some centres not stated),-41%

row,SMILES,growth inhibition
1,C[C](C)(C)[Ge]([O][Ge]([c]1ccccc1)[c]1ccccc1)([O][Ge]([c]1ccccc1)[c]1ccccc1)[C](C)(C)C,53%
2,CCc1c(Cl)c(C)cc(O)c1Cl,-7%
3,Cc1nc(Nc2ccccc2[N+](=O)[O-])sc1C(=O)CC(=O)C(=O)Nc1c(C(C)C)cccc1C(C)C,7%
4,O=[N+]([O-])c1cccc2nc3ccccc3c(NCCCn3ccnc3[N+](=O)[O-])c12,11%
5,CCCCCCC(O)CNCc1ccnc2ccc(OC)cc12 (configuration not stated),24%
6,Cc1c2cccc(Sc3ccccc3)c2c2c3c(cccc13)[S+](c1ccccc1)C2 (configuration not stated),97% (active)
7,C=C1CCC(O)C/C1=C/C=C1\CCCC2(C)C1CCC2C(C)CCCC(C)C (configuration not stated),-27%
8,NC1=NNC2(C(N)=N1)c1ccccc1-c1ccccc12,26%
9,COc1cc2cc3c4cc(OC)c(OC)cc4cc[n+]3c(C)c2cc1OC,13%
10,COC(=O)NC1C(C)OC(OC2C/C=C(/C)C3C=CC4C(OC5CC(OC6CC(O)C(OC7CC(O)C(OC)C(C)O7)C(C)O6)C(O)C(C)O5)C(C)CC(C)C4C3(C)/C(O)=C3\C(=O)OC4(CC(C)C(CO)=CC4/C=C\2C)C3=O)CC1(C)[N+](=O)[O-] (configuration not stated),13%
11,O=C1CSC(c2cccc(Cl)c2)N1c1ccc(-c2ccc(-n3c(-c4ccccc4)nc4ccccc4c3=O)cc2)cc1 (configuration not stated),6%
12,CCOC(=O)C(C(=O)OCC)=P(c1ccccc1)(c1ccccc1)c1ccccc1,1%
13,COc1ccc(N=CN(C)C)c(C)c1,-28%
14,Cc1cc(S(=O)(=O)Nc2nnc3cnc4ccccc4n23)c(S)cc1Cl,2%
15,CN(C)[C@@H]1C(=O)C(C(N)=O)=C(O)[C@@]2(O)C(=O)C3=C(O)c4c(O)cccc4C[C@H]3C[C@@H]12,5%
16,O=[N+]([O-])c1ccc2c(c1)/C(=N/N=C1c3ccccc3Cc3ccccc31)c1cc([N+](=O)[O-])cc([N+](=O)[O-])c1-2,99% (active)
17,Cc1nc2c(Br)cc(Br)cc2c(=O)n1-c1ccccc1NC1OCC(O)C(O)C1O (configuration not stated),8%
18,Cc1cc(N(CCOS(C)(=O)=O)CCOS(C)(=O)=O)ccc1C=Nc1ccc(-c2nc(Cc3ccccc3)sc2C)cc1,25%

# Same assay, conditions: S. cerevisiae bub3 mutant strain, at 33.0 µM, stronger effect = higher value
row,SMILES,growth inhibition
1,O=C1/C(=C/c2ccccc2)CCCC1CN1CCCCC1 (configuration not stated),95% (active)
2,C#CCN(Cc1ccc2nc(N)[nH]c(=O)c2c1)c1ccc(C(=O)NC(CCC(=O)O)C(=O)O)cc1 (configuration not stated),3%
3,CCOC1(c2cccc([N+](=O)[O-])c2)c2ccccc2Oc2ccccc21,1%
4,O=C(O)CNC(=S)Nc1ccccc1,49%
5,N/C(=N/N=C/c1cc(Br)cc(Br)c1O)NO,93% (active)
6,C[Si](C)(C)/C=C/CCNC(C#N)c1ccccc1 (configuration not stated),43%
7,CCCCCCCCCCCCCCCCOP(=O)(O)OCC(N)C(=O)O (configuration not stated),98% (active)
8,CC1=C(C(=O)NCc2ccccc2)C(c2ccccc2)C(C(=O)NCc2ccccc2)=C(C)N1,45%
9,O=[N+]([O-])c1cc(S(=O)(=O)Nc2ccccc2)ccc1Nc1ccccc1,91% (active)
10,CCOC(=O)C(Br)C(Br)c1ccccc1Cl (configuration not stated),98% (active)
11,CCOC(=O)C1=C(C)NC(C)=C(C(=O)OCCNC(=O)c2ccc(N=[N+]=[N-])cc2)C1c1ccccc1C(F)(F)F (configuration not stated),4%
12,Cc1cc(C)c(NC(=S)NC(=O)c2ccccc2)cc1C,65%
13,CNCCCNc1c2ccccc2nc2cccc([N+](=O)[O-])c12,98% (active)
14,COc1c(O)c(C=O)c(Br)c(C=O)c1O,54%
15,Cc1c(C)c(C)c(CSC(=N)N)c(C)c1C,55%
16,O=C(CSC(=S)N1CCCCC1)Nc1nc2c(s1)CCCC2,80% (active)
17,CNC(=O)OCc1c(COC(=O)NC)c(-c2ccc(Cl)cc2)n2c1CCC2,-17%
18,CC(=O)OC1CC2C(C)(C)C(=O)C=C[C@]2(C)C2CCC3(C)C(=CCC3[C@H](CO)C[C@H](O)C(=O)C(C)(C)O)[C@]12C (some centres not stated),-29%

row,SMILES,growth inhibition
1,C[C](C)(C)[Ge]([O][Ge]([c]1ccccc1)[c]1ccccc1)([O][Ge]([c]1ccccc1)[c]1ccccc1)[C](C)(C)C,77% (active)
2,CCc1c(Cl)c(C)cc(O)c1Cl,20%
3,Cc1nc(Nc2ccccc2[N+](=O)[O-])sc1C(=O)CC(=O)C(=O)Nc1c(C(C)C)cccc1C(C)C,12%
4,O=[N+]([O-])c1cccc2nc3ccccc3c(NCCCn3ccnc3[N+](=O)[O-])c12,51%
5,CCCCCCC(O)CNCc1ccnc2ccc(OC)cc12 (configuration not stated),44%
6,Cc1c2cccc(Sc3ccccc3)c2c2c3c(cccc13)[S+](c1ccccc1)C2 (configuration not stated),94% (active)
7,C=C1CCC(O)C/C1=C/C=C1\CCCC2(C)C1CCC2C(C)CCCC(C)C (configuration not stated),-13%
8,NC1=NNC2(C(N)=N1)c1ccccc1-c1ccccc12,38%
9,COc1cc2cc3c4cc(OC)c(OC)cc4cc[n+]3c(C)c2cc1OC,6%
10,COC(=O)NC1C(C)OC(OC2C/C=C(/C)C3C=CC4C(OC5CC(OC6CC(O)C(OC7CC(O)C(OC)C(C)O7)C(C)O6)C(O)C(C)O5)C(C)CC(C)C4C3(C)/C(O)=C3\C(=O)OC4(CC(C)C(CO)=CC4/C=C\2C)C3=O)CC1(C)[N+](=O)[O-] (configuration not stated),9%
11,O=C1CSC(c2cccc(Cl)c2)N1c1ccc(-c2ccc(-n3c(-c4ccccc4)nc4ccccc4c3=O)cc2)cc1 (configuration not stated),8%
12,CCOC(=O)C(C(=O)OCC)=P(c1ccccc1)(c1ccccc1)c1ccccc1,-3%
13,COc1ccc(N=CN(C)C)c(C)c1,88% (active)
14,Cc1cc(S(=O)(=O)Nc2nnc3cnc4ccccc4n23)c(S)cc1Cl,10%
15,CN(C)[C@@H]1C(=O)C(C(N)=O)=C(O)[C@@]2(O)C(=O)C3=C(O)c4c(O)cccc4C[C@H]3C[C@@H]12,97% (active)
16,O=[N+]([O-])c1ccc2c(c1)/C(=N/N=C1c3ccccc3Cc3ccccc31)c1cc([N+](=O)[O-])cc([N+](=O)[O-])c1-2,98% (active)
17,Cc1nc2c(Br)cc(Br)cc2c(=O)n1-c1ccccc1NC1OCC(O)C(O)C1O (configuration not stated),47%
18,Cc1cc(N(CCOS(C)(=O)=O)CCOS(C)(=O)=O)ccc1C=Nc1ccc(-c2nc(Cc3ccccc3)sc2C)cc1,89% (active)
